Measurements reported in PubChem BioAssay AID741 (SRMLSC, 2007).
Inconclusive results are not listed. The source made the active and inactive calls. Rule as the data show it: active = toxicity enhancement factor above about 0.054; inconclusive = between about 0.00067 and that limit; inactive = weaker than that.

Test: reversers of MRP drug resistance, dose response, cell-based (AID 741)
Conditions: MRP-overexpressing cells, viability with/without cytotoxic drug; slope difference: measured here: slope difference tox minus reversal, stronger effect = higher value; toxicity enhancement factor: stronger effect = higher value; viability: measured here: viability series, compound alone, at 10 µM, stronger effect = lower value
For Cc1ccc(N2C(N)=C(C#N)C(c3cccnc3)C3=C2CC(C)(C)CC3=O)cc1 (configuration not stated), the slope difference was 2.48, the viability was 57.5% and the toxicity enhancement factor was 0.0915 (active). In the case of CC(C(=O)O)c1ccc(-c2ccccc2)c(F)c1 (configuration not stated), the slope difference is reported as -0.412, the toxicity enhancement factor is reported as -0.0042 (inactive) and the viability is reported as 89%. With O=C(O)c1ccc(-n2nnnc2SCc2ccccc2)cc1 the slope difference was -0.76, the viability was 88.7% and the toxicity enhancement factor was -0.0082 (inactive). For CC1(C)CC(=O)C2=C(C1)N(c1ccccc1)C(N)=C(C#N)C2c1cccnc1 (configuration not stated), the toxicity enhancement factor was 0.105 (active), the viability was 60% and the slope difference was 2.68. With CCCNS(=O)(=O)c1ccc(NC(=O)c2ccccn2)cc1 the toxicity enhancement factor was -0.001 (inactive), the slope difference was -0.0969 and the viability was 99.5%. For CCCn1c(=O)[nH]c(=O)c2[nH]cnc21, the slope difference was -0.568, the viability was 101% and the toxicity enhancement factor was -0.0054 (inactive). In the case of Clc1cnc(N/N=C/c2cccs2)c(Cl)c1, the viability is reported as 96.8%, the slope difference is reported as -0.68 and the toxicity enhancement factor is reported as -0.0069 (inactive). In the case of O=C(c1ccccc1)c1ccc2n1CCC2C(=O)O (configuration not stated), the viability is reported as 106%, the toxicity enhancement factor is reported as -0.001 (inactive) and the slope difference is reported as -0.0977. In the case of CC1CN(c2nc3ccccn3c(=O)c2/C=C(\C#N)S(=O)(=O)c2ccccc2)CC(C)O1 (configuration not stated), the slope difference is reported as 3.36, the viability is reported as 93.3% and the toxicity enhancement factor is reported as 0.0581 (active). In the case of CSc1cccc(NC(=O)C2CCN(S(C)(=O)=O)CC2)c1, the viability is reported as 94.7%, the toxicity enhancement factor is reported as -0.0028 (inactive) and the slope difference is reported as -0.244. For CCn1c(N)c(C(=O)N2CCOCC2)sc1=S, the toxicity enhancement factor was -0.0052 (inactive), the slope difference was -0.557 and the viability was 101%. With Cc1oncc1C(=O)Nc1ccc(C(F)(F)F)cc1 the slope difference was -0.34, the viability was 96.5% and the toxicity enhancement factor was -0.0035 (inactive). For CC(C)Cc1ccc(C(C)C(=O)O)cc1 (configuration not stated), the viability was 93.7%, the toxicity enhancement factor was -0.0059 (inactive) and the slope difference was -0.62. With COC(=O)Nc1ccc(S(=O)(=O)N2c3ccccc3CCC2C)cc1 (configuration not stated) the toxicity enhancement factor was -0.0581 (inactive), the slope difference was -2.95 and the viability was 20.1%. With CCCNc1nc2c(c(=O)n(C)c(=O)n2C)n1Cc1ccc(F)cc1 the slope difference was -0.107, the viability was 92.8% and the toxicity enhancement factor was -0.0012 (inactive). For CC1=NN(C(N)=S)C(=O)C1N=Nc1ccccc1C (configuration not stated), the toxicity enhancement factor was -0.0057 (inactive), the viability was 92.1% and the slope difference was -0.556. In the case of CC1(C)CC(=O)C2=C(C1)N(c1ccccc1)C(N)=C(C#N)C2c1ccccc1 (configuration not stated), the slope difference is reported as 3.21, the viability is reported as 73.3% and the toxicity enhancement factor is reported as 0.108 (active). For c1ccc(-c2nc(N3CCOCC3)c3ccccc3n2)nc1, the toxicity enhancement factor was -0.0278 (inactive), the slope difference was -2.79 and the viability was 87%. With c1ccc2c(c1)nc1n2CN(Cc2ccc3c(c2)OCO3)CN1 the viability was 85.8%, the slope difference was -0.301 and the toxicity enhancement factor was -0.0032 (inactive). With CCCCNc1c2c3c(cccc3n(C)c1=O)C(=O)c1ccccc1-2 the viability was 32.4%, the toxicity enhancement factor was -0.0634 (inactive) and the slope difference was -4.84. In the case of CCOC(=O)Nc1ccc(S(=O)(=O)Nc2nccc(C)n2)cc1, the viability is reported as 97.4%, the slope difference is reported as -0.237 and the toxicity enhancement factor is reported as -0.0025 (inactive). For CCCCC1C(=O)N(c2ccccc2)N(c2ccccc2)C1=O, the toxicity enhancement factor was -0.0047 (inactive), the viability was 101% and the slope difference was -0.496. In the case of CCCc1cc(Nc2c(C)n(C)n(-c3ccccc3)c2=O)n2c(nc3ccccc32)c1C#N, the viability is reported as 97.6%, the toxicity enhancement factor is reported as 0.0896 (active) and the slope difference is reported as 4.27. For Cn1c(=O)c2c(nc(NC3CCCCC3)n2CC(O)COc2ccccc2)n(C)c1=O (configuration not stated), the viability was 68.8%, the toxicity enhancement factor was -0.0085 (inactive) and the slope difference was -0.557. In the case of COC(=O)c1ccccc1NC(=O)c1cccs1, the viability is reported as 87.5%, the slope difference is reported as -0.205 and the toxicity enhancement factor is reported as -0.0023 (inactive). With Cc1cccc(Cn2c(NCC(C)O)nc3c2c(=O)n(C)c(=O)n3C)c1 (configuration not stated) the slope difference was -0.509, the viability was 93.7% and the toxicity enhancement factor was -0.0055 (inactive). In the case of O=C(COc1ccccc1)N1CCN(c2ncnc3c2cnn3-c2ccccc2)CC1, the viability is reported as 53.8%, the slope difference is reported as -0.402 and the toxicity enhancement factor is reported as -0.0084 (inactive). In the case of Cc1nn(C)c(C)c1NC(=O)CSc1nc(C2CC2)nc2c1cnn2-c1ccccc1, the viability is reported as 27.3%, the slope difference is reported as -1.07 and the toxicity enhancement factor is reported as -0.0298 (inactive). With CCOc1nc2c(c(=O)n(C)c(=O)n2C)n1Cc1ccccc1Cl the slope difference was -0.531, the toxicity enhancement factor was -0.0077 (inactive) and the viability was 71%. For Cc1ccc(CN(C(=O)c2ccco2)C(C(=O)NC2CCCC2)c2ccc(N3CCOCC3)cc2)cc1 (configuration not stated), the slope difference was 2.19, the toxicity enhancement factor was 0.0523 (active) and the viability was 72.9%. With CN1C(C(=O)Nc2ccccn2)=C(O)c2ccccc2S1(=O)=O the toxicity enhancement factor was -0.0045 (inactive), the viability was 92.3% and the slope difference was -0.409. For CCCN1C2=C(C(=O)CC(C)(C)C2)C(c2ccc(F)cc2)C2=C1c1ccccc1C2=O (configuration not stated), the toxicity enhancement factor was 0.126 (active), the slope difference was 3.28 and the viability was 64.6%. For CC(=O)Oc1cccc2c1C(=O)c1c(OC(C)=O)cc(C(=O)O)cc1C2=O, the viability was 89.5%, the slope difference was -1.12 and the toxicity enhancement factor was -0.0114 (inactive). In the case of CS(=O)(=O)Nc1ccc([N+](=O)[O-])cc1Oc1ccccc1, the toxicity enhancement factor is reported as -0.0071 (inactive), the slope difference is reported as -0.667 and the viability is reported as 97.8%.
